An excerpt weighted towards active compounds, which were near 11% of everything screened.
AMA1 RON2 block: qHTS for Inhibitors of AMA1-RON; Towards Development of Antimalarial Drug Lead: Primary Screen | actives 0.2% (n = 360,000) | Potency, µM (highest dose often 58.2 µM), without a hit: at the top dose activity change, negative = inhibition, hits mostly inhibitors | Plasmodium falciparum AMA1 (3D7) - RON2 peptide interaction | AlphaScreen AMA1-biotinylated RON2 peptide binding;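 also: 0% = vehicle wells and -100% = peptide control; nearly all actives have a fitted effect of over 45% in size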
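AMA1 (3D7) with his tag at 25 nM final met compounds first, then biotinylated RON2 peptide at 25 nM; detection used donor plus acceptor beads, 10 µg/mL apiece, read by AlphaScreen after 30 min at room temperature.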
Pf growth 96h: Primary qHTS for delayed death inhibitors of the malarial parasite plastid, 96 hour incubation; P. falciparum luciferase reporter growth, 96 h; AID 504834, 2011; Potency, µM (doses to about 28.7 µM), inactives show at the highest dose activity change, negative = inhibition, usual class: inhibitors; actives 6.9% (n = 320,000)
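P. falciparum expressing integrated firefly luciferase, in erythrocytes at 2% hematocrit, 0.05% parasitemia, incubated with compounds 96 h at 37 C, 5% CO2. Growth inhibition read as loss of luminescence; two-generation exposure targets delayed-death apicoplast inhibitors.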
HCV inhibitor: qHTS Assay for Inhibitors of Hepatitis C Virus (HCV) | Huh7.5.1 HCVcc-Cre infection, luciferase reporter, 44 h | Potency, µM (highest dose often 41.8 µM), for inactives: at the top dose activity change, negative = inhibition, most hits filed as inhibitors | actives 3.4% (n = 340,000)
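HCVcc-Cre virus at an moi near 0.5 was added right after compound to cells cultured 4 h from seeding (1,000 cells/well). Luciferase activity was determined 44 h later, 15 min after substrate addition at RT.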
Pf growth 48h: Primary qHTS for delayed death inhibitors of the malarial parasite plastid, 48 hour incubation. Potency, µM (series often up to 28.7 µM), without a hit: at the highest dose activity change, negative = inhibition, usual class: inhibitors. AID 504832, 2011. P. falciparum luciferase growth in erythrocytes, 48 h. actives 5.9% (n = 310,000)
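First compound was added to culture medium, then infected red cells at 0.1% parasitemia and 2% hematocrit (final). After incubation at 37 C under 5% CO2, luciferase detection reagent was dispensed and light output recorded.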
The depositor's hits bear a star; ? = inconclusive; . = no result given; [ ] = dose if it differs, or a comment. Calls follow the shape of the dose curve; as a rule, active = well fitted curve in the direction sought with a large enough effect; inconclusive = small, poorly fitted or top-dose-only effect, or another doubt; inactive = no such curve, though single readings can be large; an effect the other way counts as inactive or inconclusive. Unless noted, % is scaled to controls: 0 for no effect and ±100 for the full control effect; potency is read from the fitted curve at half-maximal effect.

SMILES	AMA1 RON2 block	Pf growth 96h	HCV inhibitor	Pf growth 48h
c1ccc(Nc2c3c(nc4ccccc24)CCC3)cc1	-7%	9%	?	?
CNc1cc(C)nc(-n2nc(C)cc2C)n1	2%	4.7µM*	4%	8.3µM*
CC(=O)Nc1ccc(Nc2nnc(-c3ccc(C)c(S(N)(=O)=O)c3)c3ccccc23)cc1	25%	-2%	1%	?
CC(C)Cc1ccccc1O	.	-12%	.	?
COc1ccc(C2=NN(C(=O)CCC(=O)O)C(c3ccc(OC)c(OC)c3)C2)cc1 (stereo not given)	0%	12µM*	13%	-1%
CSc1ccc(S(=O)(=O)N2CCC(C(=O)NCc3ccco3)CC2)cc1	19%	?	4%	1.7µM*
COc1ccc(N(CC(=O)NC2CCCC2)C(=O)c2ccc(C)s2)cc1OC	2%	16%	-22%	-11%
O=C(CSc1nnc(-c2ccco2)o1)NC(=O)C1COc2ccccc2O1 (stereo not given)	5%	-20%	-1%	31%
CCC1OC(=O)C(C)[C@@H](O[C@H]2C[C@@](C)(OC)C(O)C(C)O2)C(C)[C@@H](O[C@@H]2OC(C)CC(N(C)C)C2O)[C@@](C)(O)CC(C)C(=O)[C@@H](C)C(O)[C@]1(C)O (stereo not given in full)	.	?	.	-14%
O=S(=O)(Nc1nc2cc3c(cc2nc1Cl)OCCO3)c1ccccc1	?	16%	-11%	15µM*
Nc1c(Cl)ncnc1N1CCCC1	14%	?	9%	6%
COc1ccc2ncc(S(=O)(=O)c3ccccc3)c(N3CCC4(CC3)OCCO4)c2c1	-6%[11.6 µM]	?	-13%	8.3µM*
COc1ccc(-c2nc(NC(=O)C3CC(=O)N(Cc4ccco4)C3)sc2C)cc1 (stereo not given)	-10%	?	?	12µM*
Cc1nc([N+](=O)[O-])cn1CC(O)c1ccc(-c2ccccc2)cc1 (stereo not given)	0%	10%	?	?
COc1ccccc1CNC(=O)c1cccc(S(=O)(=O)N2CCN(c3ccc(F)cc3)CC2)c1	-7%	?	11µM*	10µM*
Cc1ccc(/C=C/C(=O)N2CCc3ccccc3C2)cc1	0%	34%	18%	.
Cc1ccccc1N=Nc1c(N)n[nH]c1N	52%	2.9µM*	-14%	7%
c1ccc(C[C@H]2CN=C(Nc3ccccc3)N2CCC2CCCC2)cc1	4%	?	?	?
CN(c1ccccc1)S(=O)(=O)c1cccc(NC(=O)CCNC(=O)c2ccccc2)c1	-9%	?	-20%	9.3µM*
COc1ccc(C(=O)OCn2nnc3ccccc3c2=O)cc1	18%	37%	?	13%
COc1ccccc1/C=N/NC(=O)c1ccc(NC(=O)c2cccc([N+](=O)[O-])c2)cc1	.	-1%	.	5.2µM*
CCC(C)NC(=O)CC1Oc2ccc(Cl)cc2NC1=O (stereo not given)	4%	10µM*	8%	.
O=C(Nc1ccc(N2CCOCC2)cc1)c1csc([C@@H]2C[C@H](O)[C@@H](CO)O2)n1	3%	.	.	.
Cc1ccccc1C(=O)Nn1cnnc1	-2%	10%	23%	12%
CN(C(=O)COC(=O)c1cc(-c2ccc(Cl)s2)nc2ccccc12)C1CCS(=O)(=O)C1 (stereo not given)	1%	-28%	10µM*	13%
SMILES	AMA1 RON2 block	Pf growth 96h	HCV inhibitor	Pf growth 48h
Cc1ccc(C(=O)CSc2nnnn2-c2ccccc2)o1	-2%	15%	8%	123%
COc1cc(F)ccc1CN1CCC(C(=O)Nc2ccc(Oc3ccccc3)nc2)CC1	-4%	17%	10µM*	?
CCN(CC)CCNC(=O)c1ccc(NC(=O)Cc2ccccc2F)cc1	-4%	23%	-10%	?
CC(=O)c1ccc2c(c1)C1C=CCC1C(c1ccncc1)N2 (stereo not given)	-4%	132%	-20%	-9%
COC(=O)C1=C(C)NC2=C(C(=O)CCC2)C1c1cn(Cc2ccc(Br)cc2)nc1-c1ccccc1 (stereo not given)	0%	13µM*	?	8.3µM*
Cc1csc2ncc(C(=O)Nc3ccon3)c(=O)n12	8%	2.6µM*	12%	18%
O=C(OC[C@@H](O)CO)c1ccccc1Nc1ccnc2cc(Cl)ccc12	.	1.6µM*	.	?
CC(=O)N1c2ccc(S(=O)(=O)NCCC(=O)Nc3ccc(C)c(Cl)c3)cc2CC1C (stereo not given)	10%	-32%	-17%	8%

Source: PubChem BioAssay (National Center for Advancing Translational Sciences (NCATS))
